The values that follow come from PubChem BioAssay AID504843 (Broad Institute, 2011).

About 360 (30%) of roughly 1,200 compounds were called active. The rule behind the calls is not given here. These entries were drawn from the full list. Results with a measured potency or affinity are listed apart.

The assay is described as follows: bacterial growth inhibition, dose response, counter-screen, BacTiter-Glo luminescence, cherry-picked samples (AID 504843).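 Note: growth measured after 8 h incubation at 30 °C.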 The settings on record: BacTiter-Glo ATP luminescence; series mostly up to 15 µM. In general terms: Counterscreens check selectivity or assay interference.
Take `O=[N+]([O-])c1ccc(/C=N/n2c(CO)nc3ccccc32)s1`: the compound was called inactive.
On to `Cc1nn(-c2ccccc2)c2nc3c(cc12)C(=O)CCC3`, for which the compound was classed as inactive.
For `O=C(CN1CCC(n2nnc3cc(F)ccc32)CC1)NCc1ccco1`, the outcome was inactive.
Take `Nc1nc2n(n1)C(c1cccc(Br)c1)CC(c1ccccc1)N2` (configuration not stated): the compound was classed as inactive.
Then `Nc1ccccc1S(=O)(=O)NC1=NCCCCC1`, with “inactive”; and `CCOc1ccc(-c2c(C(=O)N/N=C/c3c[nH]c4ccccc34)nnn2-c2nonc2N)cc1`, with “inactive”; and `Cc1ccc(NC(=O)NCc2ccccn2)cc1Cl`, with “inactive”.
As to `Cc1ccc(NC(=O)c2ncn(CCCNCc3ccccn3)n2)cc1C`, the compound was classed as inactive.
Turning to `COc1ccc(CN2CCN(C(=O)C3CCC(CNS(=O)(=O)c4ccccc4)CC3)CC2)c(OC)c1OC` (configuration not stated), the result was inactive.
Then `Cc1nc2ncnn2c(C)c1CCC(=O)N1CCCCC1`, with “inactive”; and `COc1ccc(Nc2cc(C)nc3nc(C)nn23)c(OC)c1`, with “inactive”.
Turning to `CSc1ccc(NC(=O)N2CCN(c3nc4ccccc4s3)CC2)cc1`, the compound was called inactive.
Then `O=C(Cn1cc([N+](=O)[O-])cn1)N1CCN(c2ccccc2)CC1`, with “inactive”; and `COCCC1CCCCN1C(=O)c1cccc(OC2CCN(S(C)(=O)=O)CC2)c1` (configuration not stated), with “inactive”; and `CCN1CCN(CCCNc2ncnc3nc[nH]c23)CC1`, with “inactive”.
Turning to `C1=C(CCNc2ncnc3c2cnn3-c2ccccc2)CCCC1`, the compound was classed as inactive.
With `COc1ccc(-c2c(-c3cc(OC)cc(OC)c3)n(C)c3ccc(-c4ccc(S(N)(=O)=O)cc4)cc23)cc1` the entry was “inactive”.
With `CC(C)c1ccc(C(=O)CN2C(=O)NC3(CCc4ccccc43)C2=O)cc1` (configuration not stated) the entry was “inactive”; with `Cc1nc(Cl)c(C(=O)NCc2ccccc2)c(C)c1Cl`, “inactive”; with `C#CCOCCOCCOCCNc1nc(N2CCN(C(=O)Cn3cc(CC(C)O)nn3)CC2)nc(N2CCN(C(=O)[C@H](CCCCN)n3cc(CCCC)nn3)CC2)n1` (some centres not stated), “inactive”.
Then `O=C(C1CCCO1)N1CCN(c2c3c(nc4cc(-c5ccc(F)cc5)nn24)CCC3)CC1` (configuration not stated), with “inactive”; and `Nc1nc(CN2CCCCC2)cs1`, with “inactive”; and `Nc1nc(NCC2CCCO2)nc(Nc2cccc(Cl)c2)c1[N+](=O)[O-]` (configuration not stated), with “inactive”.
Turning to `O=C(NCc1ccccc1)C(=O)NCC1OCCN1S(=O)(=O)c1ccc([N+](=O)[O-])cc1` (configuration not stated), the call was inactive.
For the compound `COC(=O)c1ccc(Cl)cc1NC(=O)/C=C/c1ccc(C)o1`, the compound was called inactive.
With `CC(NC(=O)c1ccc([N+](=O)[O-])cc1[N+](=O)[O-])c1ccc(-c2ccccc2)cc1` (configuration not stated) the entry was “inactive”.
`O=C(Nc1ccc(F)cc1)C1CC(=O)N(Cc2ccco2)C1` (configuration not stated): the result was inactive.
With `O=C(Cn1nc(C(F)(F)F)c2c1CCCC2)NCc1ccco1`, the outcome was inactive.
Consider `CN(Cc1cn[nH]c1-c1ccc(-c2ccccc2)cc1)CC1CCOCC1`, for which the call was inactive.
For the compound `COc1ccc2c(c1)c1c3n2CCN(C)C3=NCC1`, the outcome was inactive.
In the case of `CC(C)C(C(=O)NC1CCCC1)N(CC1CCCO1)C(=O)CNS(=O)(=O)c1ccccc1` (configuration not stated), the outcome was inactive.
Then `CCCCC(=O)N(c1ccc(C)c(C)c1)C1C=CS(=O)(=O)C1` (configuration not stated), with “inactive”; and `COc1ccccc1N(CC(=O)NC1CCCC1)C(=O)c1csnn1`, with “inactive”; and `COc1cc(CNc2ccc3[nH]c(=O)[nH]c3c2)ccc1OCC(=O)NC(C)(C)C`, with “inactive”.
Then `Cc1nc2ccccn2c1/C(O)=C1\C(=O)C(=O)N(CCN(C)C)C1c1ccco1` (configuration not stated), with “inactive”.
For `CCN(C[C@H]1N[C@@](Cc2ccccc2)(C(=O)OC)[C@H]2C(=O)N(C)C(=O)[C@@H]12)C(C)=O`, the compound was called inactive.
Then `CCOCCOc1nc2c(c(=O)n(C)c(=O)n2C)n1Cc1ccc(C)cc1`, with “inactive”; and `CCc1cccc2c1NC(=O)C2(O)N1CCCC(C)C1` (configuration not stated), with “inactive”.
As for `COc1ccc(/C=C/C(=O)Nc2ccccc2C(=O)O)cc1OC`, the result was inactive.
Then `CCOC(=O)c1ccccc1NC(=S)N1CC(C)CC(C)C1` (configuration not stated), with “inactive”; and `CC1(C)CC(=O)c2cc3c(nc2C1)CC(C)(C)CC3=O`, with “inactive”; and `CC(C)NC(=O)CN1CCN(C(=O)c2ccc3oc(CCCc4ccccc4)nc3c2)CC1`, with “inactive”.
As to `Cc1nn(C)c(C)c1S(=O)(=O)N(CC(=O)NCCCN1CCC(C)CC1)c1ccc(C(C)C)cc1`, the result was inactive.
With `O=C(CSc1ncnc2ccccc12)NCc1ccco1` the entry was “inactive”.
With `O=C(CN(Cc1ccccc1Cl)C(=O)CNS(=O)(=O)c1ccc(F)cc1)NCC1CCCO1` (configuration not stated) the entry was “inactive”; with `COc1ccccc1N1CCN(C(=O)CSc2nnc(NC(=O)C(C)C)s2)CC1`, “inactive”; with `Cc1ccc(Cn2c(=O)oc3ccccc32)cc1`, “inactive”.
Turning to `Cc1cccc(NC(=S)N/N=C/c2c[nH]c3ccccc23)c1`, the compound was called inactive.
With `CC1CCCN(C(=O)c2nn(C)c3c2CSc2ccccc2-3)C1` (configuration not stated) the entry was “inactive”; with `O=C(NCCNC(=O)c1ccccc1F)c1ccccn1`, “inactive”; with `CCCC(=O)NC1=C(C#N)C2(CCCC2)Cc2ccccc21`, “inactive”.
With `COc1ccccc1NC(=O)NCCCCc1ccccc1` the entry was “inactive”; with `COc1ccccc1NC(=S)NC1CC2CCC1C2` (configuration not stated), “inactive”.
With `Cc1cc(C)n2nc(SCC(=O)N3CCN(c4ccccc4)CC3)nc2n1` the entry was “inactive”; with `O=C(CN1CCN(c2ccccc2)CC1)N1N=CCC1c1ccccc1` (configuration not stated), “inactive”.
For the compound `CCCSc1nnc(CNS(=O)(=O)c2ccc(C)cc2)n1C`, the compound was classed as inactive.
On to `CCN(CC)S(=O)(=O)c1ccc(OC)c(NC(=O)c2ccc(=O)[nH]c2)c1`, for which the result was inactive.
Then `COC(=O)[C@H](CC(C)C)N(Cc1ccccc1)S(=O)(=O)N(Cc1ccccc1)[C@@H](CC(C)C)C(=O)OC`, with “inactive”; and `Nc1cc(S(=O)(=O)C(F)(F)F)ccc1C(=O)O`, with “inactive”; and `N#Cc1cccc(Nc2c3c(nc4ccccc24)CCCC3)c1`, with “inactive”.
Then `O=C1c2cccc3cccc(c23)C(=O)N1CC1CCN(CC(O)COc2ccc3ccccc3c2)CC1` (configuration not stated), with “inactive”.
In the case of `CC(=O)c1ccccc1OCC(O)CN1CCN(C(c2ccccc2)c2ccccc2)CC1` (configuration not stated), the result was inactive.
With `Cc1cc(C)c(C#N)c(SCS(=O)c2ccc(C(C)(C)C)cc2)n1` (configuration not stated) the entry was “inactive”.
On to `C#CCNC(=O)C1=C[C@H](c2csc3ccccc23)[C@@H](CCCO)[C@H](OCC)O1`, for which the call was inactive.
Then `CN(C/C=C/c1ccccc1[N+](=O)[O-])Cc1ccccc1`, with “inactive”.
With `O=S(=O)(c1cc(Cl)cc(Cl)c1O)N1CCC2(CC1)OCCO2` the entry was “inactive”; with `Cc1cccn2c(=O)c3cc(S(=O)(=O)c4ccccc4)c(=N)n(Cc4ccco4)c3nc12`, “inactive”.
